Measured values from PubChem BioAssay (NCATS).
Several values for one entry are separate records, joined by “and”; a condition that tells them apart may be missing. Equal values may be shown once. Inconclusive results are not listed. Where a structure was tested more than once in an assay, its records may differ in their call. Activity calls are given as the source filed them. Unless noted, the call rests on the fitted dose curve; in most records, active means well fitted curve in the direction sought with a large enough effect; inconclusive means small, poorly fitted or top-dose-only effect, or another doubt; inactive means no such curve, though single readings can be large; an effect the other way counts as inactive or inconclusive.

Legend:
[1] = Cell Viability - BJ (AID 421; calls by dose curve;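 further: potency means the concentration at half of the fitted maximal effect; cells exposed to compound for 40 hours at 37 °C before readout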); settings: BJ fibroblast viability, qHTS
Summary of the method: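 Quantitative HTS: ATP depletion in BJ cells after 40 hr compound exposure in complete culture medium, detected with CellTiter-Glo; AC50 from standard Hill fits.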

[2] = Cell Viability - MRC5 (AID 434; calls by dose curve;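 further: potency means the concentration at half of the fitted maximal effect; cells exposed to compound for 40 hours at 37 °C; potency reflects cytotoxicity seen as loss of intracellular ATP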); settings: MRC5 lung fibroblast viability, qHTS
Summary of the method: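 ATP luminescence read-out (CellTiter-Glo, 20 min RT) after 40 hr, 37 °C compound exposure of 1500 MRC5 cells/well. Data normalized to DMSO (basal) and 100 uM tamoxifen (100% inhibition); AC50 from standard Hill equation.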

[3] = Cell Viability - SK-N-SH (AID 435; calls by dose curve;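 further: potency means the concentration at half of the fitted maximal effect; compound exposure lasted 40 h at 37 °C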); settings: SK-N-SH neuroblastoma cell viability qHTS
Summary of the method: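 Cells seeded at 1500 per well and incubated 5 hr at 37 °C. Compound added, then 40 hr at 37 °C. CellTiter-Glo added, 20 min at room temperature, luminescence read.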

[4] = target: Mitogen-activated protein kinase 10 (Mus musculus) (UniProt Q61831); assay: JNK3 AlphaScreen Assay (AID 530; active means well fitted curve in either direction with a large enough effect, not every such curve was filed as active;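 further: kinase came from lysate of stimulated human HepG2 cells; signal reports phosphorylation of biotinylated GST-cJun 1-79 at Ser73 with 10 µM ATP; on the % scale 0 is the no-effect control and ±100 the full control effect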)
Summary of the method: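 HepG2 lysate (IL-1b/TNFa pre-activated) + biotin-GST-cJun 1-79 + anti-pSer73 cJun; cpd titration, 15 min RT; ATP 10 uM start; Tris pH 7.6, MgCl2, DTT, vanadate; beads in EDTA buffer; AlphaScreen.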

[5] = Cell Viability - Mesenchymal (AID 546); settings: mesenchymal cells viability, qHTS; activity change, negative = cytotoxicity: at 91.7 µM (top of the series);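 further: cells exposed to compound for 40 hours before reading; 0% = DMSO only and -100% = 100 µM tamoxifen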
Summary of the method: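 Human renal mesenchymal cells (glomerulus-derived), 1000 cells/well, 5 hr 37 °C pre-incubation; compound 40 hr, 37 °C; CellTiter-Glo, 20 min RT; luminescence; AC50 via Hill equation.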

[6] = target: Cytochrome P450 3A4 (Homo sapiens) (UniProt P08684); assay: qHTS Assay for Inhibitors and Substrates of Cytochrome P450 3A4 (AID 884); further: nearly all actives have a fitted effect of over 50% in size; further: potency means the concentration at half of the fitted maximal effect
Summary of the method: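 Luminescent readout of luciferin produced by CYP3A4 (20 nM) dealkylation of Luciferin-PPXE, 25 uM (its KM). NADPH-driven reaction ran 60 min at RT after 10 min compound preincubation; data scaled to 57 uM ketoconazole as 100% inhibition.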

[7] = qHTS Assay for Identification of Small Molecule Inducers of Hypoxia Response (AID 2120; active means well fitted curve in the direction sought with a large enough effect in the signal ratio, with a control signal flat, not every such curve was filed as active; the % refers to the signal ratio; further: 0% is about no effect)
Summary of the method: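 Read-out: CCF4 FRET emission ratio 460nm/530nm (excitation 405nm), converted to %Activity, with AC50 fitted across a compound titration. ME-180 cells carried an HRE-driven beta-lactamase reporter; compound exposure 17 h, 37 degrees C.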

[8] = target: Peroxisome proliferator-activated receptor gamma (Homo sapiens) (UniProt P37231); assay: qHTS assay for small molecule agonists of peroxisome proliferator-activated receptor gamma signaling (AID 588536; active means well fitted curve in the direction sought with a large enough effect in the signal ratio, with a control signal flat, not every such curve was filed as active; the % refers to the signal ratio;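 further: 0% = DMSO basal wells and 100% = rosiglitazone at 2 µM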)
Summary of the method: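 Using GeneBLAzer HEK293 cells, response was quantified by CCF4 fluorescence and normalized between basal DMSO (0%) and rosiglitazone 2 uM (100%); curves yielded half-maximal stimulation concentration and efficacy.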

[9] = target: Thyroid hormone receptor beta (Homo sapiens) (UniProt P10828); assay: qHTS assay for small molecule agonists of thyroid hormone receptor beta signaling (AID 588545; calls by dose curve)
Summary of the method: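 HEK 293 TR-UAS-bla; agonist mode; 18 hrs, 37 C; CCF4, ex 405/em 460 and 530 nm; norm. T3 10 nM = 100%, DMSO = 0%; Hill fit → EC50, efficacy.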

[10] = qHTS assay for small molecule antagonists of retinoid X receptor alpha signaling (AID 588546); settings: HEK293T RXRa-UAS-bla, beta-lactamase ratio, antagonist mode; measured here: W530 green channel, cytotoxicity proxy;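 further: cells stimulated with 9-cis-retinoic acid as agonist; on the % scale 0 is the no-effect control and ±100 the full control effect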
Summary of the method: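 Beta-lactamase reporter inhibition, read as CCF4 fluorescence ratio (ex 405, em 460/530 nm) after 2 h at RT. HEK293T UAS-bla cells, 2500/well, were stimulated with 9-cis-RA at 500 or 100 nM final alongside test compound for 18 h at 37 C.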

[11] = qHTS assay for environmental chemicals that activate the Aryl hydrocarbon Receptor (AhR) signaling pathway (AID 651777); settings: 1A2-DRE human hepatoma cells, luciferase, 24 h; activation: stronger effect = higher value; further: % of control where 0% means no effect; nearly all actives have a fitted effect of over 15% in size
Summary of the method: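 Luminescence read-out: One-Glo added for 30 min at RT after 24 hr compound treatment (37 C, 5% CO2) of human hepatoma cells expressing a DRE/CYP1A2 promoter–luciferase reporter; increased signal indicates AhR activation.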

[12] = target: Peroxisome proliferator-activated receptor alpha (Homo sapiens) (UniProt Q07869); assay: qHTS assay for small molecule agonists of the peroxisome proliferator-activated receptor alpha (PPARalpha) signaling pathway (AID 651778); settings: PathHunter PPARalpha complementation, chemiluminescence, 6 h; max response: stronger effect = higher value; further: % of control where 0% means no effect
Summary of the method: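 Enzyme-fragment complementation assay in which ligand-bound PPARalpha translocates and forms an active enzyme that generates chemiluminescence. Cells were plated overnight, exposed to compound for 6 hr at 37 C, and then given detection reagent for 60 min at room temperature.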

[13] = qHTS assay for small molecule agonists of the antioxidant response element (ARE) signaling pathway measured by Nrf2-dependant transcriptional activity (AID 720636; active means well fitted curve in the direction sought with a large enough effect in the repeat runs; an effect the other way counts as inactive or inconclusive;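 further: HepG2 cells with an ARE-driven luciferase reporter; % of control where 0% means no effect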)
Summary of the method: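 HepG2 ARE-luc reporter line, 1% dialyzed FBS; 6 hr attachment at 37 C, compound pinned in, 16 hr at 37 C/5% CO2; ONE-Glo, 30 min RT, luminescence read.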

[14] = qHTS assay for cell viability of HEK293 cells (AID 743288); settings: ATP luminescence (CellTiter-Glo), 18 h; max response: stronger effect = lower value; further: on the % scale 0 is the no-effect control and ±100 the full control effect; nearly all actives have a fitted effect of over 50% in size
Summary of the method: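 Quantitative high-throughput screen: compounds were pinned onto parental HEK293 cells (2,000 per well) after a minimum 5 h settling at 37 C, incubated 18 h at 37 C, and intracellular ATP measured by luciferase luminescence.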

[15] = qHTS assay for cell viability of the p53RE-bla HCT-116 cell line (AID 743292); further: on the % scale 0 is the no-effect control and ±100 the full control effect; nearly all actives have a fitted effect of over 55% in size
Summary of the method: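 Luminescent ATP quantitation (CellTiter-Glo) served as the viability read-out; reagent was added after 16 h compound exposure at 37 C and read after 30 min at room temperature. Cells: p53RE-bla HCT-116, 4,000 per well.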

[16] = target: Phospholipid hydroperoxide glutathione peroxidase GPX4 (Homo sapiens) (UniProt P36969); assay: Primary qHTS Assay for Inhibitors of Recombinant Selenoprotein Glutathione Peroxidase 4 (GPX4) (AID 1845192); further: nearly all actives have a fitted effect of over 65% in size; further: potency means the concentration at half of the fitted maximal effect
Summary of the method: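 Steps: GPX4 plus compound, 30 min RT; add GR/GSH/NADPH master mix; start with cumene hydroperoxide; read 340/450 nm fluorescence at 0 and 15 min. Finals were 200 nM GPX4, 1 mM GSH, 0.5 mM CHP, 0.5 mM NADPH, 100 nM GR.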

[17] = target: Luciferin 4-monooxygenase (Photinus pyralis) (UniProt P08659); assay: Biochemical firefly luciferase enzyme assay for NPC (AID 624030);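 further: purified P. pyralis luciferase at 10 nM with luciferin and ATP substrate; 0% = DMSO and -100% = full luciferase inhibition by PTC124 control; nearly all actives have a fitted effect of over 70% in size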
Summary of the method: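 Purified P. pyralis luciferase at 10 nM in 50 mM Tris Acetate (final), luminescence read within 5 minutes of enzyme addition to compounds. Activity normalised to PTC124 versus DMSO; concentration-response curves classed by r2, magnitude and activity.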

[18] = qHTS profiling for inhibitors of Plasmodium falciparum proliferation (AID 504749);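 further: 0% = DMSO vehicle and full inhibition = artemisinin control; nearly all actives have a fitted effect of over 60% in size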; settings: P. falciparum in erythrocytes, SYBR Green DNA, 72 h, at 28.7 µM (top of the series)
Summary of the method: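 SYBR Green fluorescence (ex 485 nm, em 535 nm) reports parasite DNA after 72 h compound exposure of infected red cells at 0.3% parasitemia, 2.5% hematocrit; signal normalized to 0.29 uM artemisinin and vehicle wells.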

Peroxisome proliferator-activated receptor gamma (Homo sapiens), sequence (P37231 whole entry, looked up): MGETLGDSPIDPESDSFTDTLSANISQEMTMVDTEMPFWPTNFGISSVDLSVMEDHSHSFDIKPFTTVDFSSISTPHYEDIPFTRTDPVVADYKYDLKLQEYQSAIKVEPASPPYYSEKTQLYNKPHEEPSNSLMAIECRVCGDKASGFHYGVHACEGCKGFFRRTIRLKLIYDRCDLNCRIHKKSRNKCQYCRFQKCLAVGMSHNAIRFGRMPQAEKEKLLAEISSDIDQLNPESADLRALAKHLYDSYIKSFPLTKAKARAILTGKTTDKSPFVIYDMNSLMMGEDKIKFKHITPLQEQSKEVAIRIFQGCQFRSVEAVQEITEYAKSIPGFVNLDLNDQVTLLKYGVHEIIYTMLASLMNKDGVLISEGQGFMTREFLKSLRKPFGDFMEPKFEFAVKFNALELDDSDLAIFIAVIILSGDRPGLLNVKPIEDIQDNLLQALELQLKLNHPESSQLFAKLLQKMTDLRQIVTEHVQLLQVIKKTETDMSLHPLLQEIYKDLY
Peroxisome proliferator-activated receptor alpha (Homo sapiens), sequence (Q07869 whole entry, looked up, the tested form may be a part): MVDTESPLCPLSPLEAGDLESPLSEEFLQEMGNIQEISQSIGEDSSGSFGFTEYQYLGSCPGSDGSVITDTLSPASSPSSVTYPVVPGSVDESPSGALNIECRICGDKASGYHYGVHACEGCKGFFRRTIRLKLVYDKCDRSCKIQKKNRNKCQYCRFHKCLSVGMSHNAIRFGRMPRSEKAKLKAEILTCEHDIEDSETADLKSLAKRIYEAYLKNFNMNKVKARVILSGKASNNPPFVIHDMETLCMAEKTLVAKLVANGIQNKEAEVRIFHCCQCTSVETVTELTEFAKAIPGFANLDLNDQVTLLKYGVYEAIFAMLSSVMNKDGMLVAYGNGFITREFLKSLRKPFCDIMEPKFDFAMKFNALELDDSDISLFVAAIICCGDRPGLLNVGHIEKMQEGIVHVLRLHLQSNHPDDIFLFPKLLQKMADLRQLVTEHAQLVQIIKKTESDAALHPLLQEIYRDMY
Cytochrome P450 3A4 (Homo sapiens), sequence (P08684 whole entry, looked up): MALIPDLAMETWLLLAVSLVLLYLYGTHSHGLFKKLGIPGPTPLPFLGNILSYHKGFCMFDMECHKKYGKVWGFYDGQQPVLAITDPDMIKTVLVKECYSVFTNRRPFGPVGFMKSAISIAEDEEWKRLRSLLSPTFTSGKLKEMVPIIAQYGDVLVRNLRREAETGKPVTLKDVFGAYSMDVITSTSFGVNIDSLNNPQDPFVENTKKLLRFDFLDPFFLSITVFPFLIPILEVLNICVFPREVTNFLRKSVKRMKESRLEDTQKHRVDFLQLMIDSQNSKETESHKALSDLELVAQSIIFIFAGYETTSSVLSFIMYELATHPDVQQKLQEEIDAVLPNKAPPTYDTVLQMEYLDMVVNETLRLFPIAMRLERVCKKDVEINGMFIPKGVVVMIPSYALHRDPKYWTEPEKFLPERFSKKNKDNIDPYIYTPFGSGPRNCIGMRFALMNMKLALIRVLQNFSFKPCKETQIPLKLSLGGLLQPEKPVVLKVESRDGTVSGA
Phospholipid hydroperoxide glutathione peroxidase GPX4 (Homo sapiens), sequence (P36969 whole entry, looked up): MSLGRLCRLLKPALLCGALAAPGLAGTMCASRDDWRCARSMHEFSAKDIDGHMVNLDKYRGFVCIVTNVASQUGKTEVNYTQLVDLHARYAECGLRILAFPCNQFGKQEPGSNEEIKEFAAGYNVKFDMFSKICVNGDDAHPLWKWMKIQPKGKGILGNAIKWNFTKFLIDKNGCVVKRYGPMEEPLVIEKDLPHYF
Thyroid hormone receptor beta (Homo sapiens), sequence (P10828 whole entry, looked up): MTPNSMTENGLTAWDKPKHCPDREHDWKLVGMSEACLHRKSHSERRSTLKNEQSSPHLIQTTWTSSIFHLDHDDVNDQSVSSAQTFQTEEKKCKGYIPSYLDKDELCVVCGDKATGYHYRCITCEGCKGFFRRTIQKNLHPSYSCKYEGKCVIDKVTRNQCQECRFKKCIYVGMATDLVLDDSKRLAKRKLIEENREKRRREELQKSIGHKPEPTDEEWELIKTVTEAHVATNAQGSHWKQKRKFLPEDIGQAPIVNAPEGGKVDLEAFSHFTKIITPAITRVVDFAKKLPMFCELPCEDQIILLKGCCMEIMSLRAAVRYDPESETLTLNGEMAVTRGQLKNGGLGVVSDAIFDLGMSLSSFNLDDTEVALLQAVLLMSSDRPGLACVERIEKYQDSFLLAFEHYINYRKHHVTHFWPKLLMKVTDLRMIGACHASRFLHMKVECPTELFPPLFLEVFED
Luciferin 4-monooxygenase (Photinus pyralis), sequence (P08659 whole entry, looked up): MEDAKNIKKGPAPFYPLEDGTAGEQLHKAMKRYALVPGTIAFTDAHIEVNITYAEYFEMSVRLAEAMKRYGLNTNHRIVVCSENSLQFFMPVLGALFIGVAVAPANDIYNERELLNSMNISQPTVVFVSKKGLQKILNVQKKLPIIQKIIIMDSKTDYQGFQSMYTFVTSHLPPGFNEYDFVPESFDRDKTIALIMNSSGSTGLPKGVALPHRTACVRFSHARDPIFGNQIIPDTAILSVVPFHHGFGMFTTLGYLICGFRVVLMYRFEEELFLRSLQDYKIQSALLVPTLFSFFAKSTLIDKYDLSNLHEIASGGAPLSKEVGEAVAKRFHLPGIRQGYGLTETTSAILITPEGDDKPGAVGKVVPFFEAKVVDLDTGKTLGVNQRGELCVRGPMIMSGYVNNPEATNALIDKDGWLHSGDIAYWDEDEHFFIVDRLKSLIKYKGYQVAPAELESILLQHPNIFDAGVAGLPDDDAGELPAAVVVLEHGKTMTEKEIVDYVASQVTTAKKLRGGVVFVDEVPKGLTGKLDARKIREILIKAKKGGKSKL

CCC(O)OC(O)CC (stereo unspecified)
-6.87% and -7.76%: max response [10]
inactive: Potency [1] > 92 µM | Potency [2] > 92 µM | Potency [3] > 92 µM | Potency [4] | activity change, negative = cytotoxicity [5] 7.91% and -0.346% | Potency [6] | outcome [7] | outcome [8] | outcome [9] | activation [11] 0.464% [middle of 4 runs] | max response [12] -0.587% [middle of 4 runs] | Potency [13] | max response [14] -2.73% [middle of 4 runs] | Potency [15]

CC1=CC(C)(C)Nc2ccccc21
10 µM (active) and inactive: Potency [6]
-11.3% and -9.31%: max response [10]
inactive: Potency [1] > 92 µM | Potency [2] > 92 µM | Potency [3] > 92 µM | Potency [4] | activity change, negative = cytotoxicity [5] 16.2% and 9.84% | outcome [7] | outcome [8] | outcome [9] | activation [11] 1.47% and 1.06% | max response [12] 2.08% and -3.28% | Potency [13] | max response [14] -4.28% and -1.89% | Potency [15]

CCCCCCCCCCCCCCCC(=O)OCC=C(C)C=CC=C(C)C=CC1=C(C)CCCC1(C)C
inactive: Potency [16]

Cc1cnc(C(=O)N[C@H]2CCCCC/C=C/[C@@H]3C[C@@]3(C(=O)NS(=O)(=O)C3CC3)NC(=O)[C@@H]3C[C@@H](Oc4nc5ccccc5c5ccccc45)CN3C2=O)cn1
active: Potency [16] 3.98 µM

CN(C)CCCCCCN(C)C
-0.59%: max response [10]
inactive: Potency [1] > 92 µM | Potency [2] > 92 µM | Potency [3] > 92 µM | Potency [4] | activity change, negative = cytotoxicity [5] 10.5% | Potency [6] | outcome [7] | outcome [8] | outcome [9] | Potency [17] | activation [11] 1.69% | max response [12] -5.54% | Potency [13] | max response [14] -4.75% | Potency [15] | activity, negative = inhibition ([18]; parasite line A) 13.6% | activity, negative = inhibition ([18]; parasite line B) -6.83%

C=CCN1CC[C@]23c4c5ccc(O)c4O[C@H]2[C@@H](OCCOCCOCCOCCOCCOCCOCCOC)CC[C@@]3(O)[C@H]1C5
inactive: Potency [16]
